Results: PubChem BioAssay AID2110 (National Center for Advancing Translational Sciences (NCATS), 2009)
Where “and” joins values, the source holds several entries; their conditions need not be identical. Equal values may be shown once. Inconclusive results are not listed. A call without a number means that no potency is given here. Calls of active or inactive are those of the source. The call rests on the fitted dose curve; in most records, active means well fitted curve in either direction with a large enough effect; inconclusive means small, poorly fitted or top-dose-only effect; inactive means no such curve, though single readings can be large or run the other way.

Target: Lysosomal alpha-glucosidase (Homo sapiens) (UniProt P10253)
Assay: Confirmation of Inhibitors and Activators of Purified Human alpha-Glucosidase Using an Alternate Red Fluorescent Susbtrate
Details: purified enzyme, red fluorogenic substrate; series mostly up to 63.4 µM
Method in brief: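 Recombinant human alpha-glucosidase (4 nM) with resorufin-[…] (400 uM) in 50 mM citrate buffer pH 5.0, 0.005% Tween-20, 20 min at room temperature, stopped at pH 10. AC50 from Hill fits.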

Row | SMILES | Potency
1 | CC(=O)c1ccc(N2CCN(S(=O)(=O)c3ccc4[nH]c(=O)[nH]c4c3)CC2)cc1 | inactive
2 | CCCN1CNc2c(c(=O)[nH]c(=S)n2CCC(C)(C)C)C1 | inactive
3 | Nc1nc(N)c2nc(-c3ccccc3)c(N)nc2n1 | inactive
4 | CCCN1CNc2c(c(=O)[nH]c(=S)n2CCc2c(Cl)cccc2Cl)C1 | 1.12 µM (active)
5 | CC(=O)c1ccc(N2CCN(S(=O)(=O)c3ccc4c(c3)CC(=O)N4)CC2)cc1 | 919 nM [inhibitor] (active) and 1.06 µM [inhibitor] (active) and 1.3 µM [inhibitor] (active)
6 | COc1ccc(C#Cc2cnc(Cl)c3cncnc23)cc1OC | inactive
7 | CCCN1CNc2c(c(=O)[nH]c(=S)n2CCc2cccc(OC)c2)C1 | 2.51 µM (active)
8 | CC(=O)c1ccc(N2CCN(S(=O)(=O)c3ccc4c(c3)CCCC(=O)N4)CC2)cc1 | inactive
9 | CCCCN1C[C@H](O)[C@@H](O)[C@H](O)[C@H]1CO | inactive
10 | CCCN1CNc2c(c(=O)[nH]c(=S)n2CCc2ccsc2)C1 | 25.1 µM (active)
11 | COc1cc(NS(C)(=O)=O)ccc1Nc1c2ccccc2nc2ccccc12 | inactive
12 | CC(=O)c1ccc(N2CCN(S(=O)(=O)c3ccc(N4CCCC4=O)cc3)CC2)cc1 | inactive
13 | CC(=O)Nc1ccc(S(=O)(=O)N2CCN(c3ccc(C(C)=O)cc3)CC2)cc1 | inactive
14 | O=c1[nH]cc(C#Cc2ccccc2)c2ncncc12 | inactive
15 | CC(=O)c1ccc(N2CCN(S(=O)(=O)c3ccc4c(c3)oc(=O)n4C)CC2)cc1 | inactive
16 | CCCN1CNc2c(c(=O)[nH]c(=S)n2CCc2cc(OC)cc(OC)c2)C1 | 0.708 µM (active)
17 | CCCN1CNc2c(c(=O)[nH]c(=S)n2CCc2cccc(C)c2C)C1 | 1.12 µM (active)
18 | O=C1Cc2cc(S(=O)(=O)N3CCN(c4ccc([N+](=O)[O-])cc4)CC3)ccc2N1 | 3.26 µM [inhibitor] (active)
19 | CCCN1CNc2c(c(=O)[nH]c(=S)n2CCc2ccc(C)c(C)c2)C1 | 1.12 µM (active)
20 | c1csc(-c2nc(NCC3CCCO3)c3ccccc3n2)c1 (stereo unspecified) | inactive
21 | COc1ccc(CCn2c(=S)[nH]c(=O)c3nccnc32)cc1OC | inactive
22 | Cc1ccc(S(=O)(=O)N2CCN(C(=O)N(c3ccccc3)c3ccccc3)CC2)cc1 | inactive
23 | CC(=O)c1ccc(N2CCN(S(=O)(=O)c3ccc4c(c3)CC(C)N4C(C)=O)CC2)cc1 (stereo unspecified) | inactive
24 | O=C1Cc2cc(S(=O)(=O)N3CCN(c4ccc(CO)cc4)CC3)ccc2N1 | 13 µM [inhibitor] (active)
25 | CCCN1CNc2c(c(=O)[nH]c(=S)n2CCc2cc(Cl)cc(Cl)c2)C1 | 2 µM (active)
26 | O=C1Cc2cc(S(=O)(=O)N3CCN(c4cccc(C(F)(F)F)c4)CC3)ccc2N1 | 14.9 µM [inhibitor] (active)
